Molecules are shown by their SMILES. In all, about 320,000 compounds went through this assay and about 22,000 (6.9%) were called active. Not shown: some 27% with an inconclusive outcome. What follows is part of a selection rich in actives, with near analogues and random picks from the rest. A number with no mark means an inactive call. Calls come from the whole dose curve; as a rule, active = well fitted inhibition curve with a large enough effect; inconclusive = small, poorly fitted or top-dose-only effect, or another doubt; inactive = no such curve, though single readings can be large or run the other way.
% is set by controls: 0 for no effect and ±100 for the full control effect; potency is the fitted concentration of half-maximal effect.

The assay can be described thus: Primary qHTS for delayed death inhibitors of the malarial parasite plastid, 96 hour incubation. Particulars: P. falciparum luciferase reporter growth; series mostly up to 28.7 µM; activity change, negative = inhibition: at the top concentration. Summed up:
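96 h incubation, 37 C, 5% CO2, of luciferase-reporter P. falciparum-infected RBCs (2% hematocrit, 0.05% parasitemia final) with test compounds; endpoint luminescence.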
For the compound `Cc1cc(=O)oc2cc(OC(C)C(=O)Nc3ccc(N4CCOCC4)cc3)ccc12` (stereo not drawn), the “activity change, negative = inhibition” value is 2.35%.
Still for that read-out and setting: then `Cc1ccc(C2Nc3cccc4cccc(c34)N2)cc1`, with -15.1%.
For the compound `Cc1ccc(F)cc1NC(=O)c1ccc2c(c1)OCO2`, the “activity change, negative = inhibition” value is 42.7%.
Regarding `COc1ccc(NC(=O)CSc2nc3ccccc3c(=O)n2C)cc1`, the Potency was 1.85 µM (active).
Take `O=S(=O)(Cc1nnnn1-c1ccccc1)c1ccccc1`: the “activity change, negative = inhibition” value was -15.4%.
Same read-out and setting: then `Cc1nc(COc2cc3oc(=O)cc(C)c3cc2Cl)cs1`, with 16.7%.
For the compound `Cc1cc(C)c2c(Cn3ccnc3)cc(=O)oc2c1`, the “activity change, negative = inhibition” value is -21%.
Take `C/C(=N\NC(N)=S)c1cccnc1`: the “activity change, negative = inhibition” value was 22.1%.
In the case of `CCOc1ccc(-c2cc(C)[n+](CCN(CC)CC)c(-c3ccc(OCC)cc3)c2)cc1`, the Potency is 0.37 µM (active).
Regarding `CCOc1ccc(S(=O)(=O)N2CCN(C(=S)NCC3CCCO3)CC2)cc1` (stereo not drawn), the Potency is 2.94 µM (active).
In the case of `Cc1cc(Cl)ccc1OCCCC(=O)NCc1ccccn1`, the “activity change, negative = inhibition” value is -1.6%.
For `CCC(C)N1CC(=O)N2Cc3[nH]c4ccccc4c3C[C@H]2C1=O` (stereo partly drawn), the “activity change, negative = inhibition” value was 3.67%.
On the same count and under the same terms, then `CCCc1ccc(C(=O)COC(=O)CN2C(=O)NC3(CCCCC3C)C2=O)cc1` (stereo not drawn), with -10.4%.
For `O=C(Nc1nnc(-c2ccco2)o1)c1ccc(S(=O)(=O)N2CCOCC2)cc1`, the Potency entry was “inactive”.
For the compound `CNc1ccc([N+](=O)[O-])cc1C(=O)O`, the “activity change, negative = inhibition” value was -4.06%.
Same read-out and setting: then `CN(CC(=O)Nc1cccc(F)c1)C(=O)CC1CCCC1`, with 30.9%.
In the case of `O=C(N/N=C/C=C/c1ccccc1)C1CC1(c1ccccc1)c1ccccc1` (stereo not drawn), the Potency is 10.4 µM (active).
Take `CCOC(=O)C1=NN(c2ccc(Cl)cc2)/C(=C/C2=NCCc3cc(OC)c(OC)cc32)S1`: the Potency was 4.15 µM (active).
On to `CCOC(=O)CNC(=O)CSc1ncccc1-c1nc2ccccc2[nH]1`, for which the “activity change, negative = inhibition” value was 6.22%.
With `COc1cc(C(=S)NCc2ccccc2)cc(Br)c1O`, the “activity change, negative = inhibition” value is 11.7%.
For `Cc1cccc(N2CCN(c3ccc(C(N)=O)cc3[N+](=O)[O-])CC2)c1C`, the “activity change, negative = inhibition” value was 23.7%.
Regarding `COc1cc(Nc2nc3ccc(Cl)cc3n3cnnc23)cc(OC)c1OC`, the “activity change, negative = inhibition” value is 7.11%.
As to `Cc1c(Cl)cccc1NC(=S)NCC(O)c1ccccc1` (stereo not drawn), the “activity change, negative = inhibition” value is 0%.
As to `Cc1ccc(NC2CCCN(C(=O)CCc3cn[nH]c3)C2)cc1C` (stereo not drawn), the “activity change, negative = inhibition” value was 32%.
Same read-out and setting: then `CCOC(=O)c1cc(C(C)C)sc1NC(=O)COC(=O)c1nccnc1N`, with 62.1%; and `N#CCCN(C(=O)COC(=O)c1ccc(S(=O)(=O)N2CCCCCC2)cc1)c1ccccc1`, with 21.3%; and `COc1cc2c(cc1OC)C(c1cccc([N+](=O)[O-])c1)=NCC2`, with 77.5%.
As to `Cc1cccc(C(=O)Nc2ccc(Oc3cnccn3)cc2)c1`, the “activity change, negative = inhibition” value was 63.5%.
For `CN1CCN(S(=O)(=O)c2ccc(Nc3ccc(F)cc3)nc2)CC1`, the “activity change, negative = inhibition” value is -23.9%.
As to `Cc1ccc(S(=O)(=O)Oc2ccc(/C=N/NC(=O)c3ccncc3)cc2)cc1`, the “activity change, negative = inhibition” value is 40.8%.
As to `O=C(CCC(=O)c1ccccc1)NCc1cccc(C(F)(F)F)c1`, the “activity change, negative = inhibition” value is 10.8%.
Regarding `O=c1cc(CN2CCN(S(=O)(=O)/C=C/c3ccccc3)CC2)c2ccc(O)cc2o1`, the Potency was 11.7 µM (active).
As to `Cc1cccc(OCC(O)CN2CCN(S(=O)(=O)c3ccc(C)cc3C)CC2)c1` (stereo not drawn), the Potency was 6.57 µM (active).
Regarding `Cc1ccc(OC(=O)c2c(C)nn(-c3ccccc3)c2C)cc1`, the “activity change, negative = inhibition” value is 101%.
Turning to `COc1cc(/C=C(/NC(=O)c2ccc(Cl)cc2Cl)C(=O)O)cc(OC)c1OC`, the “activity change, negative = inhibition” value is 486%.
Same read-out and setting: then `Cc1cc(C)cc(Oc2c(C(F)(F)F)oc3cc(OCC(=O)O)ccc3c2=O)c1`, with 38.5%.
Take `Cn1c(=O)c2c(nc(SCCNS(=O)(=O)c3ccccc3)n2C)n(C)c1=O`: the Potency is 14.7 µM (active).
As to `Cc1cc(C)cc(N(CC(=O)N2CC=C(c3ccccc3)CC2)S(=O)(=O)c2c(C)noc2C)c1`, the Potency is 6.57 µM (active).
Consider `Cc1cccc(NC(=O)COc2ccccc2C)n1`, for which the Potency was 2.33 µM (active).
For the compound `CCOC(=O)c1[nH]c2c(c1C)C(=O)CC(c1ccc(N(C)C)cc1)C2` (stereo not drawn), the “activity change, negative = inhibition” value is 1.58%.
With `CCn1c(CC(=O)Nc2ccccc2C)nnc1SCC(=O)NC1=NCCS1`, the “activity change, negative = inhibition” value is 12.2%.
Turning to `COc1ccc(S(=O)(=O)NCCc2c[nH]c3ccccc23)cc1OC`, the “activity change, negative = inhibition” value is -7.21%.
Turning to `CCCCc1ccc(NC(=O)NCc2cccnc2)cc1`, the “activity change, negative = inhibition” value was 11.3%.
Turning to `CCOc1ccc(N2CC(C(=O)NCCN3C(=O)S/C(=C\c4cccnc4)C3=O)CC2=O)cc1` (stereo not drawn), the “activity change, negative = inhibition” value is 14.5%.
With `O=C(CCNC(=O)c1ccccc1Cl)NCc1ccco1`, the “activity change, negative = inhibition” value is -28.5%.
As to `Cc1c(Cl)c([N+](=O)[O-])nn1Cc1ccc(C(=O)N/N=C\c2cc(Cl)ccc2O)o1`, the Potency was 3.7 µM (active).
As to `NC(=O)COC(=O)c1ccc2c(c1)C(=O)N(Cc1ccco1)C2=O`, the “activity change, negative = inhibition” value was 18.5%.
With `Cc1ccc(SCc2cc(=O)[nH]c(N3CCCCC3)n2)cc1`, the Potency was 5.22 µM (active).
With `C[C@H](NC(=O)C1CC(=O)N(c2ccc3c(c2)OCO3)C1)C(=O)NCc1ccco1` (stereo partly drawn), the “activity change, negative = inhibition” value is 0.347%.
Regarding `COC(=O)CNc1nc(Cl)nc(N2CCC(C)CC2)n1`, the “activity change, negative = inhibition” value is 9.44%.
Consider `O=C1[C@@H]2C(Cc3ccc(O)cc3)NC3(C(=O)Nc4ccc(F)cc43)[C@@H]2C(=O)N1c1ccc(F)cc1` (stereo partly drawn), for which the activity change, negative = inhibition is -3.79% [at 5.75 µM].
Consider `COc1cc(C(=O)NN(CCC#N)C2=NS(=O)(=O)c3ccccc32)cc(OC)c1OC`, for which the “activity change, negative = inhibition” value is -9.76%.
Consider `CN(C)C(=O)COC(=O)c1cccc(S(=O)(=O)N2CC3(C)CC2CC(C)(C)C3)c1` (stereo not drawn), for which the “activity change, negative = inhibition” value is -7.05%.
Take `COc1cccc(Cn2cc(/C=N/NC(=O)c3cc(O)cc(O)c3)c3ccccc32)c1`: the “activity change, negative = inhibition” value was -22.1%.
On the same count and under the same terms, then `O=C(NCCCN1CCN(Cc2ccccc2)CC1)C1CCN(S(=O)(=O)N2CCCC2)CC1`, with -16%; and `CC1CC(=O)Nc2ccccc2N1C(=O)COc1ccc2cc(Br)ccc2c1` (stereo not drawn), with -10.8%.
As for `O=C(NCCNc1ccccc1[N+](=O)[O-])c1ccccc1F`, the “activity change, negative = inhibition” value is 45.3%.
As for `CCc1nnc(NC(=O)CSc2nnc(Cc3ccccc3)n2-c2ccc(OC)cc2)s1`, the “activity change, negative = inhibition” value was 39.7%.
The same measure, in the same setting: then `Brc1ccc(C2CC(c3ccccc3)=Nc3ccccc3N2)cc1` (stereo not drawn), with -26%.
Regarding `COc1ccc(OC)c(NC(=S)N2CCc3ccccc3C2)c1`, the Potency is 4.15 µM (active).
Consider `O=C1CCCCN1CCCC(=O)N1CCCC(Nc2ccc(F)cc2)C1` (stereo not drawn), for which the “activity change, negative = inhibition” value was 1.89%.
For the compound `COc1ccc(/C=C2\N=C3CCCN3C2=O)cc1`, the “activity change, negative = inhibition” value was 43.5%.
As to `CCCCN(C1CCS(=O)(=O)C1)S(=O)(=O)c1ccc(C(C)C)cc1` (stereo not drawn), the “activity change, negative = inhibition” value is 2.84%.

Source of the values: PubChem BioAssay AID504834 (National Center for Advancing Translational Sciences (NCATS), 2011).
